Sampled rows, rich in hits. Any-hit rate of the full collection: about 3.7%.
tim10-1 inh: growth inhibitors of tim10-1 mutant yeast, primary screen, luminescence, uHTS; 330,000 tested, 2.2% active; S. cerevisiae tim10-1 ts strain growth, BacTiter-Glo, 24 h; inhibition, % at 20 µM; AID 463190, 2010;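 active = inhibition of at least 40%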;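 note: mutant grown at 25 °C; 0% = DMSO wells with yeast and 100% = wells holding no yeast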
PfHsp90 yeast 2: growth inhibition of PfHsp90-expressing yeast, primary screen, antimalarial PfHsp90 inhibitor project, S. cerevisiae, BacTiter-Glo luminescence, single point, set 2; BacTiter-Glo ATP, 48 h; yeast lacking PDR1 and PDR3 efflux regulators; inhibition, % at 9.4 µM; 310,000 tested, 0.32% active; AID 504621, 2011;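 active = every replicate shows inhibition above about 80%, whatever the replicate mean, limit read from the data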;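 note: 0% = DMSO neutral controls and 100% = 20 µM radicicol positive controls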
Rce1 inhib: yeast Rce1p protease inhibitors, primary screen, biochemical, fluorescence, cell-free homogeneous. yeast membranes, quenched prenylated peptide cleavage fluorescence. calls only. 290,000 tested, 0.27% active;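 active = fall in fluorescence gain of 50% or more versus controls, with final raw signal at or below 3038400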;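 note: plate controls were neutral control wells for no effect and wells lacking membranes for full effect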
Target sequence (Q03530 whole entry, looked up): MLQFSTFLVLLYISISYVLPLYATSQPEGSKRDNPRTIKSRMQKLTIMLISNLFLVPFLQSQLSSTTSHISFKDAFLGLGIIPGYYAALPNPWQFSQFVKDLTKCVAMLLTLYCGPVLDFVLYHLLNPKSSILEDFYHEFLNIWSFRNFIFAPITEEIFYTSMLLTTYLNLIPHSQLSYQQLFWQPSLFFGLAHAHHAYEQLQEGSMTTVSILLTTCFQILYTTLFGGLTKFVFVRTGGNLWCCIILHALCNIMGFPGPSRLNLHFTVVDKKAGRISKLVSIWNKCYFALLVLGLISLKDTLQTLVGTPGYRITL
tim23-1 inh: growth inhibitors of tim23-1 mutant yeast, primary screen, luminescence, uHTS; S. cerevisiae tim23-1 growth, BacTiter-Glo luminescence, 24 h; inhibition, % at 20 µM; 330,000 tested, 1.3% active; AID 463212, 2010;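 active = growth inhibition of the mutant yeast at or above 50%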;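 note: temperature-sensitive mutant grown at 25 °C; plate controls were DMSO-treated mutant yeast for no effect and medium wells lacking yeast for full effect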
TIM10 inh: growth inhibitors of isogenic TIM10 control yeast, primary screen, counter-screen for tim10-1 yeast inhibitor project, luminescence, uHTS; inhibition, % at 10 µM; S. cerevisiae TIM10 strain growth, BacTiter-Glo luminescence, 24 h; 330,000 tested, 1.4% active;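 active = inhibition of 40% or more at the single tested concentration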;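 note: wild-type TIM10 isogenic control strain grown at permissive 25 °C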
tim10-1 conf: growth inhibitors of tim10-1 mutant yeast, confirmation, single concentration, luminescence, S. cerevisiae; inhibition, % at 20 µM; S. cerevisiae tim10-1 ts strain growth, BacTiter-Glo, 24 h; AID 463213, 2010; 7,400 tested, 56% active; shares compounds with tim10-1 inh;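 active = inhibition of yeast growth at or above a set limit in either of two repeat tests at 20 µM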;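 note: tim10-1 mutant grown at permissive 25 °C to find synthetic lethal compounds; 0% = DMSO yeast wells and 100% = medium wells without yeast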
Active calls of the source: *; i = inactive; ? = inconclusive; · = no result shown.

SMILES	tim10-1 inh	PfHsp90 yeast 2	Rce1 inhib	tim23-1 inh	TIM10 inh	tim10-1 conf
COc1ccc(/C(C)=N/NC(=O)c2nnn(-c3nonc3N)c2CN(C)c2ccccc2)cc1	26	8	i	8	2	·
CC(NC(=O)c1cccc(Cl)c1)C1CC2CCC1C2 (configuration not stated)	45*	-18	i	38	19	35*
O=C(Nc1ccc(Cl)c(Cl)c1)Oc1ccc(NC(=O)c2ccco2)cc1	44*	37	i	29	19	26
COc1ccc(-n2c(CNc3ccc(C)cc3)nnc2SCc2ccccc2)cc1	43*	20	i	48	26	34*
CC(C)(C)C(=O)Nc1cc2c3c(c1)CCC(=O)N3CCC2	-5	-8	i	1	6	·
COc1cc(/C=C2\C(=N)N3N=C(S(=O)(=O)CC(C)C)SC3=NC2=O)ccc1OC(=O)c1ccco1	41*	·	i	19	14	5
Nc1nc(-c2ccccc2)c(N=Nc2ccccc2Cl)s1	55*	-15	i	26	38	27
CCCCS(=O)(=O)c1sc2nc3c(cc2c1N)CCCC3	14	-10	i	19	29	·
COc1ccc(C=Nc2ccc3[nH]ncc3c2)c(O)c1	21	26	i	13	6	·
CCS(=O)(=O)C1=NN2C(=N)/C(=C\c3ccc(OC(=O)c4ccco4)cc3)C(=O)N=C2S1	23	3	i	9	9	·
NCC(=O)N1CCC(C(=O)N[C@@H](Cc2c[nH]c3ccccc23)C(=O)O)CC1	6	-6	i	1	-16	·
Cc1ccc(NC(=O)CSc2n[nH]c(=O)n2C2CC2)cc1S(=O)(=O)N1CCOCC1	-6	12	i	7	1	·
O=C(COC(=O)CN1C(=O)NC2(CCCC2)C1=O)NCc1ccc(Cl)cc1Cl	-12	3	·	23	-3	·
COc1ccc(Br)cc1C(=O)Nc1cccc(NC(=O)c2ccco2)c1	42*	-9	i	49	14	31*
CC1=CC(C)(C)Nc2ccc(OC(=O)CCN3C(=O)c4ccccc4C3=O)cc21	40*	8	i	37	38	32*
CC(=O)[C@H]1[C@H](C#N)C[C@H]2[C@@H]3CC=C4C[C@@H](O)CC[C@]4(C)[C@H]3CC[C@@]21C	41*	-5	i	39	36	34*
COc1cccc(CN2CC(C(=O)NCCSc3nnnn3C)CCC2=O)c1 (configuration not stated)	0	-16	i	12	7	·
CCOC(=O)c1ccc(NC(=O)CC2OCCN(CC)C2=O)cc1 (configuration not stated)	50*	?	i	35	34	62*
Cc1cc(C)c2cc(C#N)c(N3CCCN(C(=S)NCCCN(C)C)CC3)nc2c1	40*	-12	i	36	32	31*
O=S1(=O)CCN2N=C(C34CC5CC(CC(C5)C3)C4)SC2=N1	3	-7	i	4	-11	·
COc1ccc([N+](=O)[O-])cc1NC(=O)CSCc1cc(C)cc(C)c1	29	8	i	5	31	·
CC12CC(c3ccccc3O1)N(C(=O)c1ccco1)C(=S)N2c1ccccc1 (configuration not stated)	42*	·	i	46	38	27
CS(=O)(=O)N(CC(=O)Nc1cccc(F)c1)Cc1ccccc1	49*	-6	i	7	-12	5
Cc1ccc(-n2c(=O)c3ccccc3n(CC(=O)NCc3ccco3)c2=O)cc1	5	-3	i	-15	-2	·
Cc1cc(C)c(NS(=O)(=O)c2ccc(NC(=O)/C=C/C(=O)O)cc2)c(C)c1	9	·	i	7	6	·
SMILES	tim10-1 inh	PfHsp90 yeast 2	Rce1 inhib	tim23-1 inh	TIM10 inh	tim10-1 conf
Cc1cccc2cncc(OCc3nnc(SC(F)F)n3C)c12	3	26	i	19	-3	·
N#Cc1nc(COc2ccc(Cl)cc2Cl)oc1N1CCN(c2ccccc2)CC1	24	-2	i	12	13	·
CCOc1ccc(-n2cnc3sc(C)c(C)c3c2=O)cc1	0	-9	i	8	3	·
COc1cccc(C(=O)Nc2cccc(-c3nc4ncccc4o3)c2C)c1	2	-4	i	0	17	·
Cc1ccc(CNC(=O)[C@@H](NC(=O)C2CCN(C(=O)[C@@H]3CCCN3)CC2)C(C)C)cc1	-10	15	i	5	0	·
COC(=O)c1c(-c2ccccc2Cl)noc1/C=C/N(C)C	40*	8	i	35	27	26
Cc1ccc(S(=O)(=O)/N=C2\C=C(Nc3cccc(C(=O)O)c3)C(=O)c3ccccc32)c(C)c1	44*	-13	i	35	7	22
CC1N(C)c2cc(NC(=O)c3cccs3)c(P(=O)(Nc3ccc([N+](=O)[O-])cc3)N3CCOCC3)cc2C1(C)C (configuration not stated)	15	3	i	6	11	·
CCOc1ccc(NC(=O)CCN2CCN(S(=O)(=O)c3ccc(F)cc3)CC2)cc1	9	-9	i	14	8	·
COc1cc(C(C)=O)ccc1OCC(O)CN1CCN(c2ccc(C)c(C)c2)CC1 (configuration not stated)	5	10	i	17	-4	·
COc1ccc(NC(=O)N2CCCC(c3nc(-c4ccc(OC)cc4)no3)C2)cc1 (configuration not stated)	22	7	i	29	-5	·
O=C(NC(NNc1ccc([N+](=O)[O-])cc1)(C(F)(F)F)C(F)(F)F)c1ccc(Cl)cc1	64*	-39	i	37	35	51*
Cc1cccc(Cc2cnc(N3C(=N)SC(c4ccccc4)C3=O)s2)c1 (configuration not stated)	44*	-97	i	29	30	30*
CCCn1nc(NC(=O)c2cccs2)c2cc3cc(C)ccc3nc21	41*	-15	i	43	15	31*
COc1cc(Br)c(CC(=O)NNC(=O)c2ccc(F)cc2)cc1OC	-14	6	·	0	-12	·
N#CCCN1CCN(C(=S)c2ccc(-c3ccc(Cl)cc3)o2)CC1	45*	·	i	32	20	22
CN(C)CCN(Cc1ccccc1)C(=O)[C@H](Cc1ccccc1)N1C(=O)c2ccccc2C1=O	19	-8	i	24	-3	·
Cc1cccc(/C(N)=N/OC(=O)COc2ccc(Cl)cc2)c1	50*	·	i	27	21	46*
Cc1ccc(C(=O)O/N=C(/c2nonc2N)N(C)C)cc1	67*	19	i	31	25	62*
CCN(CC)C(=O)CSc1ncnc2sc(-c3ccccc3)cc12	46*	·	·	24	16	23
CSc1ncc(Cl)c(C(=O)Nc2nnc(SC/C=C/c3ccccc3)s2)n1	42*	·	i	29	16	39*
